Source: PubChem BioAssay (several laboratories)
mHtt clearance: mutant huntingtin protein clearance; HeLa Exon1htt(103Q)mCFP, aggregate imaging; zero = plate's median compound well; inhibition, % at 1.5 µM; 0.42% of 47,000 active;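 active means inhibition of aggregate fluorescence above about 70%, also judged a hit by eye on the cell image, limit read from the data, passing the limit was not always enough; inconclusive means no rule stated for this call; inactive means not judged a hit on image review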;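 further: cells exposed to compound for three days before fixation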
Autofluor 339: intrinsic fluorescence of library compounds, ex339/em460 – biochemical, MLSMR library, data from DPM-DC assay, artefact control, profiling panel; 5.5% of 65,000 active; compound autofluorescence, ex339/em460 nm, NADH buffer; active compounds read high; 1 = no-compound wells, NADH background; fluorescence fold increase at 10 µM;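 active means at 10 µM, mean starting fluorescence two-fold or more over control wells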;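 further: signal is the first read of a kinetic run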
A340 absorber: absorbance at 340 nm; fold change at 10 µM; compound absorbance at 340 nm, fold over control; 65,000 tested, under 10 active; AID 708;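 active means at 10 µM dose, initial 340 nm absorbance at least 2 fold that of control wells; inactive means change under 2 fold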;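 further: initial absorbance extrapolated from kinetic A340 decline of NADH oxidation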
M1 agonist: agonists of M1 muscarinic receptor. CHO-M1 cells, Fluo-4 calcium fluorescence, agonist mode; active compounds read high. B-score at 10 µM. 3% of 64,000 active. AID 626;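 active means fluorescence rise, raw or as B-score row- and column-corrected plate score, outside the 99.7% band of its plate's samples, either direction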
M1 antagonist: M1 muscarinic receptor (rat) antagonism | P08482 | CHO-M1 cells, Fluo-4 calcium, ACh EC80 antagonist mode; active compounds read low | B-score at 10 µM | 3.4% of 64,000 active;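 active means calcium fluorescence response, raw or row-and-column corrected B-score, differing from the plate sample mean either way at a set confidence level, mostly lower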
Target sequence (P08482 whole entry, looked up): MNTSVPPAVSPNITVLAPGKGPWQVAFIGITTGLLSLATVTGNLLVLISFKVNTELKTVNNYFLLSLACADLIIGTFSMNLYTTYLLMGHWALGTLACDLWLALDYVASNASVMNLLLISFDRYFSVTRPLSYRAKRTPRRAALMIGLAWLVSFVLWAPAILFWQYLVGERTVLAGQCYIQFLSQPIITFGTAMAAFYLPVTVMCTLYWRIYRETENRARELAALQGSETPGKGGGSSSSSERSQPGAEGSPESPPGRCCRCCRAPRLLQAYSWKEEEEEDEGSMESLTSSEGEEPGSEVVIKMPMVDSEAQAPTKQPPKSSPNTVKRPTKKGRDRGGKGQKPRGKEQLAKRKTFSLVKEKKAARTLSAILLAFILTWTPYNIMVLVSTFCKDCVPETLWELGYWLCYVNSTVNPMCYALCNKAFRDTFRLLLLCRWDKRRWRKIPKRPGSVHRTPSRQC
NADH coupling: inhibition of NAD/NADH coupling enzymes, library profiling; 0.02% of 65,000 active; AID 774; coupled PK/LDH NADH assays, four targets; IC50, µM (highest dose often 10 µM);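 active means single-dose screening hits from any of four coupled enzyme assays that gave an IC50 when retested across doses; inconclusive means no clear call, values can overlap the other calls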;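 further: the DPM-DC format reads NADH fluorescence rather than 340 nm absorbance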
Hits are given with their value; 0 = inactive; ? = inconclusive; - = not tested or not shown. Shown are actives, neighbours in structure and some others; about 9.3% of the full set was active somewhere.

SMILES | mHtt clearance | Autofluor 339 | A340 absorber | M1 agonist | M1 antagonist | NADH coupling
Cc1ccc2cc(C#N)c(NCCNC(=O)C3CCC3)nc2c1C | 0 | 3.12 | 0 | 0 | 0 | 0
CCOC(=O)c1sc2nc(CC(=O)OC)nc(NCC(=O)OC)c2c1C | 0 | 3.66 | 0 | 0 | 0 | 0
Cn1c(C(=O)O)c(CC(=O)NCc2cccnc2)c2ccccc21 | - | 0 | 0 | 0 | 0 | 0
CCOc1ccc2nc(SCC(=O)NC(=O)NCc3ccco3)[nH]c2c1 | 0 | - | - | - | - | -
Cc1cc(C)c2c(CC(=O)Nc3nccs3)coc2c1 | - | 0 | 0 | 0 | 0 | 0
CCN(CC)c1ccc2c(C)c(-c3ccc(N)cc3)c(=O)oc2c1 | - | 2.47 | 0 | 0 | 0 | 0
Cc1nn2c(N3CCCC3)cc(C(C)C)nc2c1-c1ccccc1 | - | 2.14 | 0 | 0 | 0 | 0
Nc1cccc(C(=O)O)c1 | - | 0 | 0 | 0 | 0 | 0
O=C(OCc1nnc(-c2ccccc2)o1)c1ccc(S(=O)(=O)NCc2ccco2)cc1 | 71.3 | 0 | 0 | 0 | 0 | 0
O=C(CSc1n[nH]c(-c2ccc(S(=O)(=O)NC3CCCCC3)cc2)n1)N1CCCC1 | - | 2.97 | 0 | 0 | 0 | 0
CCCCN(C)CCNC(=O)c1c[nH]c2ccc(S(=O)(=O)N(CC)CC)cc2c1=O | 0 | 3.17 | 0 | 0 | 0 | 0
COc1ccc2c(c1)CCCC21NC(=O)NC1=O (configuration not stated) | - | 0 | 0 | 0 | 0 | 0
O=C(Cc1ccccc1)N1CCN(C(=O)c2cccs2)CC1 | 0 | 0 | 0 | 0 | 0 | 0
Cc1cc2n(n1)C(c1cn(-c3ccccc3)nc1C)Nc1ccccc1-2 (configuration not stated) | - | 2.15 | 0 | 0 | 0 | 0
Cc1nnc2sc(-c3ccc(NC(=O)c4ccc(-c5ccc(Br)cc5)o4)cc3)nn12 | - | 3.7 | 0 | 0 | 0 | 0
O=C(Nc1cccnc1Cl)c1cc(-c2ccco2)on1 | 0 | - | - | - | - | -
O=C(NC(c1ccccc1)c1ccccc1)C1CCCN(S(=O)(=O)c2cnc[nH]2)C1 (configuration not stated) | 0 | 0 | 0 | 0 | 0 | 0
COc1cccc(C(c2sc3ncnn3c2O)N2CCN(C(=O)c3ccco3)CC2)c1 (configuration not stated) | - | 0 | 0 | 0 | 0 | 0
CCSc1nnc([C@H](Cc2ccccc2)NC(=O)OC(C)(C)C)o1 | 0 | - | - | - | - | -
CCN1C(=O)c2ccccc2S(=O)(=O)c2ccc(C(=O)NCc3cccnc3)cc21 | 0 | 0 | 0 | 0 | 0 | 0
Cc1cc(C)c(N2CCN(S(=O)(=O)N3CCCCCC3)CC2)c(C)c1 | 0 | 0 | 0 | 0 | 0 | 0
CN(C)C(CNC(=O)CN1C(=O)NC2(CCc3ccccc32)C1=O)c1ccco1 (configuration not stated) | - | 0 | 0 | 0 | 0 | 0
CCOC(=O)N1CCN(c2c(-c3ccc(C)cc3)c(=O)c2=O)CC1 | - | 0 | 0 | 0 | 0 | 0
CCOC(=O)c1oc2cc(O)ccc2c(=O)c1-c1ccc(OC)cc1 | 0 | - | - | - | - | -
Cc1ccc(C2C3CSCC=C3C(C#N)=C(N)C2(C#N)C#N)cc1 (configuration not stated) | - | 0 | 0 | 0 | 0 | 0
SMILES | mHtt clearance | Autofluor 339 | A340 absorber | M1 agonist | M1 antagonist | NADH coupling
COC(=O)c1[nH]c2cc(OC)c(OC)cc2c1NC(=O)CN1CCN(Cc2ccccc2)CC1 | - | 3.72 | 0 | 0 | 0 | 0
CCOC(=O)c1cn2c3c(c(F)c(F)c(F)c3c1=O)SC(N1CCCC1)=N2 | - | 2.66 | 0 | 0 | 0 | 0
CN1CCCN(C(=O)Cc2c(Cl)cccc2Cl)c2nc3ccccc3nc21 | 0 | 0 | 0 | 0 | 0 | 0
CC(C)C(NC(=O)C1CCCCC1)C(=O)Nc1ccccn1 (configuration not stated) | - | 0 | 0 | 0 | 0 | 0
O=C(NCC1COc2ccccc2O1)C1CCN(S(=O)(=O)c2cccc3nsnc23)CC1 (configuration not stated) | 0 | 0 | 0 | 0 | 0 | 0
O=C1CCc2cc(S(=O)(=O)N3CCCC3C(=O)NC3CCCCCCC3)ccc2N1 (configuration not stated) | 0 | - | - | - | - | -
CC(=O)Nc1ccc(-c2nc3c(C)cccc3[nH]2)cc1 | - | 2.13 | 0 | 0 | 0 | 0
CC(=O)n1c2ccccc2c2c1c1ccccc1n2C | - | 2.09 | 0 | 0 | 0 | 0
Cc1ccn2cc(CCNC(=O)C3CCCCC3)nc2c1 | 0 | - | - | - | - | -
Cc1cc(N2CCCCC2)n2ncc(-c3ccccc3)c2n1 | 0 | 2.54 | 0 | 0 | 0 | 0
Cc1cc2nc(-c3ccc(SCC(=O)N4CCN(C(=O)c5ccco5)CC4)nc3)[nH]c2cc1C | - | 4.44 | 0 | 0 | 0 | 0
CCOCC(=O)Nc1cc(-c2cn3cccnc3n2)ccc1C | - | 5.26 | 0 | 0 | 0 | 0
O=c1[nH]c(=O)n(Cc2ccccc2)c2nc(-c3ccco3)cc(C(F)(F)F)c12 | 0 | 4.89 | 0 | 0 | 0 | 0
Clc1ccccc1OCCCCn1ccnc1 | 0 | 0 | 0 | 0 | 0 | 0
O=P1(c2ccccc2)C=Cn2c1cc1c2CCCC1 (configuration not stated) | 0 | 0 | 0 | 0 | 0 | 0
Cc1ccc(Cl)cc1N1CCN(C(c2cccnc2)c2nnnn2C2CCCCC2)CC1 (configuration not stated) | - | 0 | 0 | 0 | 0 | 0
O=C(CCCn1c(=S)[nH]c2ccccc2c1=O)N1CCCCC1 | 72.6 | 0 | 0 | 0 | 0 | 0
COC(=O)c1sc2nc(-c3ccco3)ccc2c1N | ? | 2.87 | 0 | 0 | 0 | 0
CCOC(=O)CSc1nnc(CNC(=O)c2ccco2)n1C | 0 | 0 | 0 | 0 | 0 | 0
COc1ccc2c(c1)CCc1c(C(=O)Nc3cc(C)n(Cc4ccc(Cl)cc4)n3)noc1-2 | - | 3.7 | 0 | 0 | 0 | 0
CC1=Nn2c(nnc2-c2ccc(F)cc2)SC1 | 0 | 0 | 0 | 0 | 0 | 0
COC(=O)c1[nH]c2ccc(C)cc2c1NC(=O)C(C)N1CCN(C2CCCCC2)CC1 (configuration not stated) | 0 | 3.5 | 0 | 0 | 0 | 0
CCC(=O)Nc1ccc(NC(=O)CSc2nnnn2C(C)C)cc1 | - | 0 | 0 | 0 | 0 | 0
Cc1ccc(C(C(=O)NC2CCCC2)N2CCc3ccccc32)cc1 (configuration not stated) | 0 | - | - | - | - | -
N#Cc1c(N)n(C2CCCCC2)c2nc3ccccc3nc12 | 0 | 3.91 | 0 | 0 | 0 | 0
SMILES | mHtt clearance | Autofluor 339 | A340 absorber | M1 agonist | M1 antagonist | NADH coupling
O=[N+]([O-])c1ccc(NC(=S)N/C(=N/CS(=O)(=O)c2ccccc2)c2ccccc2)cc1 | 0 | - | - | - | - | -
c1ccc2c(c1)ncc1cccn12 | - | 2.1 | 0 | 0 | 0 | 0
Cc1coc2cc3oc(=O)c4c(c3cc12)CCCC4 | 0 | 0 | 0 | 0 | 0 | 0
CCN1CCN(CCCNC(=O)C2CCCN(c3nnc(-n4cccc4)s3)C2)CC1 (configuration not stated) | 0 | 0 | 0 | 0 | 0 | 0
Cc1cc(N2CCC(C)CC2)n2nc(C)c(-c3ccccc3)c2n1 | 0 | 2.39 | 0 | 0 | 0 | 0
CCN(CC)C(=O)COc1ccc(-c2ccccc2)cc1 | 0 | 0 | 0 | 0 | 0 | 0
Cc1sc2ncnc(-n3cnc4ccccc43)c2c1C | - | 2 | 0 | 0 | 0 | 0
CCOCc1nnc(NC(=O)c2cccs2)s1 | 0 | 0 | 0 | 0 | 2.09 | 0
COCCOC(=O)C1=C(C)N=C2SCCC(=O)N2C1c1cccc(Br)c1 (configuration not stated) | - | 0 | 0 | 0 | 0 | 0
COc1ccc(CCNC(=O)C(=O)N2CCCCC2)cc1OC | 0 | - | - | - | - | -
N#Cc1nn(-c2ccccc2)nc1N1CCCCC1 | - | 5.04 | 0 | 0 | 0 | 0
